From PubChem BioAssay (Tox21)
Values joined by “and” are separate entries in the source; they are usually repeats but may differ in a detail not shown here. Equal entries are not always repeated. Results filed as inconclusive are left out. A structure can be active in one record and inactive in another. Active and inactive are the calls of the source. Unless noted, the call rests on the fitted dose curve.

Columns and labels:
[1] = Nuclear factor erythroid 2-related factor 2/antioxidant responsive element (Nrf2/ARE) small molecule agonists: qHTS cell viability counter screen in human keratinocytes (AID 1919968; active means well fitted cell-killing curve with a large enough effect in the repeat runs; further: nearly all actives have a fitted effect of over 55% in size)
In short: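 KeratinoSens HaCaT cells, 1,500/well, preincubated 5 h, then exposed to compounds in DMSO for 23 h at 37 C/5% CO2. Viability read as CellTiter-Fluor fluorescence after 1 h, in the same wells as the ARE-luciferase read.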

[2] = Nuclear factor erythroid 2-related factor 2/antioxidant responsive element (Nrf2/ARE) small molecule agonists: luciferase reporter gene qHTS assay in human keratinocytes (AID 1919969); further: nearly all actives have a fitted effect of over 35% in size; further: potency means the concentration at half of the fitted maximal effect
[3] = molecular target: Gonadotropin-releasing hormone receptor (Homo sapiens) (UniProt P30968); assay: Human gonadotropin-releasing hormone receptor (GnRHR) small molecule agonists, calcium flux assay in GnRHR-HEK293 cells (AID 1920063); further: nearly all actives have a fitted effect of over 35% in size
In short: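 HEK293 cells stably expressing human GnRHR were dye-loaded for 1 h at 37 C. Compound was added in agonist mode and fluorescence (Ex/Em 480/540) recorded kinetically for 3 min. Fifteen concentrations, triplicates.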

[4] = G protein-coupled receptor (GPCR) small molecule agonists, calcium flux assay: HEK293 wild type cell line counter screen (AID 1920065)
In short: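 Wild-type HEK293 cells plated 18 h, loaded with calcium dye 1 h at 37 C, then compounds added in agonist mode (ATP as positive control). Kinetic fluorescence Ex/Em 480/540 recorded 3 min at 1 sec intervals; 15 concentrations, triplicate.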

[5] = p53 small molecule agonists, cell-based qHTS assay with human liver microsomes (AID 1963577)
In short: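 p53RE-bla cells, 4,000/well, compound added after 5 h, with human liver microsomes 0.5 mg/mL and NADPH 0.5 mg/mL final; 16 h at 37 C, then LiveBLAzer 2 h RT, fluorescence.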

[6] = p53 small molecule agonists, cell-based qHTS assay with rat liver microsomes (AID 1963578)
In short: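 p53RE-bla cells, 4,000/well, pre-incubated 5 h, then given compounds plus rat liver microsomes (0.5 mg/mL final) and NADPH (0.5 mg/mL final). Incubation 16 h at 37 C; beta-lactamase reporter read by LiveBLAzer fluorescence after 2 h at room temperature.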

[7] = p53 small molecule agonists, cell-based qHTS assay with human liver microsomes: qHTS cell viability counter screen (AID 1963579); further: nearly all actives have a fitted effect of over 45% in size; further: potency means the concentration at half of the fitted maximal effect
In short: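 p53RE-bla cells, 4,000/well, dosed 5 hours after plating, with human liver microsomes (0.5 mg/mL final) plus NADPH (0.5 mg/mL final), 16 hours at 37 C. Viability read as CellTiter-Glo luminescence after 30 min at room temperature.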

[8] = p53 small molecule agonists, cell-based qHTS assay with rat liver microsomes: qHTS cell viability counter screen (AID 1963580); further: nearly all actives have a fitted effect of over 45% in size
In short: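 In HCT-116 cells carrying a p53 response element-bla reporter, compounds were metabolically activated in situ by rat liver microsomes with NADPH over 16 h. Cell ATP content then served as the cytotoxicity measure.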

[9] = p53 small molecule agonists, cell-based qHTS assay: qHTS cell viability counter screen (AID 1963581); further: nearly all actives have a fitted effect of over 45% in size
In short: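 p53RE-bla HCT-116 cells, compounds added 5 h after plating and incubated 16 h at 37 C. Cytotoxicity measured in the same wells as intracellular ATP by CellTiter-Glo luminescence after 30 min at room temperature.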

[10] = molecular target: 5-hydroxytryptamine receptor 2A (Homo sapiens) (UniProt P28223); assay: 5-hydroxytryptamine receptor 2A (HTR2A) small molecule antagonists, cell-based qHTS assay (AID 1963586); further: nearly all actives have a fitted effect of over 45% in size; further: potency means the concentration at half of the fitted maximal effect
In short: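 Antagonist-mode intracellular calcium assay: DOI (4 nM) added after 5 min compound pre-incubation at room temperature to dye-loaded HTR2A-CHO cells. Fluorescence followed for 3 min, sampled every second.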

[11] = molecular target: 5-hydroxytryptamine receptor 2A (Homo sapiens) (UniProt P28223); assay: 5-hydroxytryptamine receptor 2A (HTR2A) small molecule agonists, cell-based qHTS assay (AID 1963587); further: nearly all actives have a fitted effect of over 30% in size
In short: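 HTR2A-CHO cells, plated 18 h at 37 C/5% CO2, dye-loaded 1 h at 37 C; compounds in DMSO added by pin tool (agonist mode). Intracellular calcium flux read as kinetic fluorescence on FDSS over 2 min at 1 s intervals.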

[12] = molecular target: Muscarinic acetylcholine receptor M1 (Homo sapiens) (UniProt P11229); assay: Cholinergic receptor muscarinic 1 (CHRM1) small molecule antagonists, cell-based qHTS assay (AID 1963588); further: nearly all actives have a fitted effect of over 40% in size
In short: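 CHRM1-CHO calcium-flux assay, antagonist mode. Cells were seeded 18 h, dye-loaded 1 h at 37 C and given compound for 5 min at RT, then acetylcholine was added at 50nM. FDSS fluorescence was read 3 min; 15 concentrations, three runs.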

[13] = molecular target: Muscarinic acetylcholine receptor M1 (Homo sapiens) (UniProt P11229); assay: Cholinergic receptor muscarinic 1 (CHRM1) small molecule agonists, cell-based qHTS assay (AID 1963589); further: nearly all actives have a fitted effect of over 35% in size
In short: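 CHO cells stably expressing human CHRM1 were loaded with calcium dye for 1 h at 37 C, then compound was added in agonist mode. Intracellular calcium fluorescence was followed kinetically at 1 s intervals. Fifteen concentrations were tested in three independent runs.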

[14] = cAMP Responsive Elements (CRE) small molecule agonists, cell-based qHTS assay (AID 1963590)
In short: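 CRE-bla HEK 293T cells, 2,000/well in DMEM with 10% dialyzed FBS and 25 mM HEPES, pre-incubated 18 h at 37 C, then exposed to compound 3 h at 37 C. Beta-lactamase reporter read with LiveBLAzer B/G FRET substrate after 2 h at room temperature.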

[15] = cAMP Responsive Elements (CRE) small molecule antagonists, cell-based qHTS assay (AID 1963591; active means well fitted inhibition curve with a large enough effect in the signal ratio in the repeat runs, not every such curve was filed as active; the % refers to the signal ratio)
In short: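 CRE-bla HEK293T cells plated 18 h, then given compound plus NKH477 at 0.25 uM final for 3 h at 37C. Beta-lactamase reporter read with LiveBLAzer B/G FRET substrate after 2 h at room temperature.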

[16] = molecular target: Beta-2 adrenergic receptor (Homo sapiens) (UniProt P07550); assay: Adrenergic beta2 receptor (ADRB2) small molecule antagonists, cell-based qHTS assay (AID 1963592); further: series mostly up to about 92 µM; nearly all actives have a fitted effect of over 50% in size
In short: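 Cells (CHO, stable ADRB2 overexpression) incubated 18-20hr at 37C; compounds added from DMSO; agonist mix (1nM isoproterenol, 100uM IBMX, 25uM Ro-20-1724) added; 0.5hr RT; d2-cAMP and anti-cAMP-cryptate added; 1hr RT; 665/615 nm read.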

[17] = molecular target: D(2) dopamine receptor (Homo sapiens) (UniProt P14416); assay: Dopamine D2 receptor (DRD2) small molecule agonists, cell-based qHTS assay (AID 1963594); further: nearly all actives have a fitted effect of over 35% in size
In short: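 HEK293 cells stably expressing DRD2 were cultured 24 h at 37 C, then given Ro20-1724 (0.1 mM final) and compounds for 10 min at room temperature. NKH477 (200nM) was then added for 30 min. cAMP was read by HTRF.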

[18] = molecular target: D(2) dopamine receptor (Homo sapiens) (UniProt P14416); assay: Dopamine D2 receptor (DRD2) small molecule antagonists, cell-based qHTS assay (AID 1963595; active means well fitted inhibition curve with a large enough effect in the signal ratio in the repeat runs, with a control signal flat; the % refers to the signal ratio)
In short: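 Cells were plated and grown for 24 h at 37 °C. Ro20-1724 (0.1 mM final) went in first, then compound for 10 min. NKH477 (200 nM) with quinpirole (12 nM) followed for 30 min at RT, then HTRF detection reagents for 1 h.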

[19] = molecular target: Beta-2 adrenergic receptor (Homo sapiens) (UniProt P07550); assay: Adrenergic beta2 receptor (ADRB2) small molecule agonists, cell-based qHTS assay (AID 1963593);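 further: CHO cells stably overexpressing human ADRB2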
In short: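 CHO cells stably over-expressing ADRB2 were plated overnight at 37C, then dosed with compounds plus a stimulation mix containing 100uM IBMX and 25uM Ro-20-1724 for 0.5hr at room temperature. cAMP was measured by HTRF competition, 1hr.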

Measured: Potency

Sequence of Muscarinic acetylcholine receptor M1 (Homo sapiens) (P11229 whole entry, looked up): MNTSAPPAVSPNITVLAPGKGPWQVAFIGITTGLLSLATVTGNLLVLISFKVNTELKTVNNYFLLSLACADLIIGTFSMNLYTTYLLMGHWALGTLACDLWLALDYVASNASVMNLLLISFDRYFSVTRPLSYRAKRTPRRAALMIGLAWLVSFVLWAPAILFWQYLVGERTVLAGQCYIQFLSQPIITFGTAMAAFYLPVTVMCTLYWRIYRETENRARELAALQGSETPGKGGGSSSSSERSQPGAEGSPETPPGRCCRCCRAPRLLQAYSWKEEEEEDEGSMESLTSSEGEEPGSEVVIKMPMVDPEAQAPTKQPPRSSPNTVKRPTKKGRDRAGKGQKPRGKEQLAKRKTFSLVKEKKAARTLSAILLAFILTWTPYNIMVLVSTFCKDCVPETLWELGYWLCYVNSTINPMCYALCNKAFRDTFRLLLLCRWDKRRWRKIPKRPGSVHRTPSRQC
Sequence of Gonadotropin-releasing hormone receptor (Homo sapiens) (P30968 whole entry, looked up): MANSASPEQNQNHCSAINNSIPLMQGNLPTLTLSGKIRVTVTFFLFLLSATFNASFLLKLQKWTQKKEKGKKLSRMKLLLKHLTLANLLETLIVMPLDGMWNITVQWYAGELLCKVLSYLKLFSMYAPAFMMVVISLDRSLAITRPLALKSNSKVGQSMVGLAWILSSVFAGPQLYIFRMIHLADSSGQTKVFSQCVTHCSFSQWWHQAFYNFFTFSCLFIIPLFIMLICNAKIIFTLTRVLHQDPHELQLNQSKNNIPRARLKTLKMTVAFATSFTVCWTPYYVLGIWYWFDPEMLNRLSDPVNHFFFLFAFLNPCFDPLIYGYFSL
Sequence of D(2) dopamine receptor (Homo sapiens) (P14416 whole entry, looked up): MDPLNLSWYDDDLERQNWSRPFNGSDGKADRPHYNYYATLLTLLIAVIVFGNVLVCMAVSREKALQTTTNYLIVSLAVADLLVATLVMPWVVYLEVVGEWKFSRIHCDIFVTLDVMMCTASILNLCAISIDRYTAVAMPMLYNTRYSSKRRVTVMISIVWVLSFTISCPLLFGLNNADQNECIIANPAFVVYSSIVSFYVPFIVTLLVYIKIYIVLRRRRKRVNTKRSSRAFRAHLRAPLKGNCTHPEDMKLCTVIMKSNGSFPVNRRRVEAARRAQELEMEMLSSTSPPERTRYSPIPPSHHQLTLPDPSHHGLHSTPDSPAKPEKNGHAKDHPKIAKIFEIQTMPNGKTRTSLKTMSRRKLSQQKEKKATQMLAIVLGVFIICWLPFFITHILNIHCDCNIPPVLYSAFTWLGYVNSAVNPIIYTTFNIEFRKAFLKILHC
Sequence of 5-hydroxytryptamine receptor 2A (Homo sapiens) (P28223 whole entry, looked up): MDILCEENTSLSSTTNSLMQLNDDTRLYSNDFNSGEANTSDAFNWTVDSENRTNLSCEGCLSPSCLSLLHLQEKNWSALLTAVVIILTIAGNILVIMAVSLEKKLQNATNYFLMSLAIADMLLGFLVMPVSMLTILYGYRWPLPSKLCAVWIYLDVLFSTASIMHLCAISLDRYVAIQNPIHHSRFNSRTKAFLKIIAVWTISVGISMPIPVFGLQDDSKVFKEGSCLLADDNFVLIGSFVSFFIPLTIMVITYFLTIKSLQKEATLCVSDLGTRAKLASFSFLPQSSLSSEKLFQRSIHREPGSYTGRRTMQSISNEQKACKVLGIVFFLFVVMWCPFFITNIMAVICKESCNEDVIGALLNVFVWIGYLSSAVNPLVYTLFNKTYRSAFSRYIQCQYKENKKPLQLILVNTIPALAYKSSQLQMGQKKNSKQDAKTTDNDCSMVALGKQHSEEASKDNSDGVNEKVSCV
Sequence of Beta-2 adrenergic receptor (Homo sapiens) (P07550 whole entry, looked up): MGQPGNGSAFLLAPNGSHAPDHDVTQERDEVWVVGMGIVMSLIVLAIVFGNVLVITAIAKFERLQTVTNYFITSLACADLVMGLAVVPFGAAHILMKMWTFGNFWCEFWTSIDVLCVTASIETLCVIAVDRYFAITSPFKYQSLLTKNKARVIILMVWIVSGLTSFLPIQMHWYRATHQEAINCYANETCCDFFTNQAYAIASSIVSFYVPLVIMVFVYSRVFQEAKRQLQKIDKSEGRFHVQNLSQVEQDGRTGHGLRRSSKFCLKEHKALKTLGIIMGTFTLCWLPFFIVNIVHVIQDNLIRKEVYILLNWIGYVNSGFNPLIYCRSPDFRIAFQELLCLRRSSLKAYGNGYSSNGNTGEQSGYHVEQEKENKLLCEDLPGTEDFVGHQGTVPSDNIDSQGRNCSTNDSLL

CCCCC#N
not listed: [19]
inactive: all other assays above

O=Cc1ccccc1
not listed: [12] | [13] | [16] | [19]
inactive: all other assays above

O=c1ccc(=O)[nH][nH]1
inactive: all assays above

Cc1cccc(N=Nc2ccc(N(C)C)cc2)c1
active: [2] 247 nM and 1.72 µM
not listed: [16]
inactive: all other assays above

Nc1nc(N)nc(Cl)n1
not listed: [14]
inactive: all other assays above

ClCCOCCCl
inactive: all assays above

CCN(Cc1ccc(Cl)nc1)/C(=C/[N+](=O)[O-])NC
not listed: [19]
inactive: all other assays above

Nc1c(Oc2ccccc2)cc(O)c2c1C(=O)c1ccccc1C2=O
not listed: [14] | [19]
inactive: all other assays above

COC(=O)c1ccccc1CS(=O)(=O)NC(=O)Nc1nc(OC)cc(OC)n1
not listed: [10] | [11]
inactive: all other assays above

CCCCOC(=O)c1ccccc1C(=O)OCc1ccccc1
inactive and 68.6 µM (active): [2]
inactive and 646 nM (active): [7]
inactive and 5.9 nM (active): [10]
not listed: [12] | [14] | [19]
inactive: all other assays above

Cc1cc(Cl)ccc1N=CN(C)C
not listed: [9] | [14]
inactive: all other assays above

CCC1(c2ccccc2)CCC(=O)NC1=O (centres undefined)
not listed: [18] | [19]
inactive: all other assays above
